# In PubChem BioAssay AID1233 (SRMLSC, 2008):
# Potency and affinity values are given separately. Calls of active or inactive are those of the source.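 How the source made its calls: active means a dose-response curve fit returns a half-maximal inhibitory concentration, extrapolated values included; inactive means the fit returns no such concentration.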
# Target: HMG-CoA reductase [Enterococcus faecalis] (UniProt Q9FD70)
# Experiment: class II HMG-CoA reductase inhibition potency – biochemical, Enterococcus faecalis, confirmation (AID 1233)
# Details: purified E. faecalis HMGR, NADPH absorbance 340 nm kinetics; series mostly up to 100 µM
row,Compound,outcome
1,CCCCC1C2=C(CC(C)(C)CC2=O)OC2=C1C(=O)CC(C)(C)C2,inactive
2,O=C(Cn1cccc1C(=O)c1ccccc1)NCc1ccco1,inactive
3,Cc1cc(C(=O)NN=C2CCCCC2)c2ccccc2n1,inactive
4,Cc1ccc(-c2cc(C(=O)O)n(-c3ccc(S(N)(=O)=O)cc3)n2)cc1,inactive
5,COc1cc(NC(=O)c2cc3nc(-c4ccccc4)cc(-c4ccccc4)n3n2)cc(OC)c1OC,inactive
6,CCN1C(=O)/C(=C/c2cn(C)nc2C)SC1=S,inactive
7,CCOc1cc(/C=N\NC(=O)OC(C)(C)C)ccc1OC(=O)c1ccco1,inactive
8,O=C(CCc1nnc(CCCc2ccccc2)o1)NCCc1ccccc1,inactive
9,CCc1c(C#N)c(N)nc(SCC(=O)OCc2ccccc2)c1C#N,inactive
10,Cn1c(OCc2cccnc2)nc2c1c(=O)n(Cc1ccc(Br)cc1)c(=O)n2C,inactive
11,CCn1c2ccccc2c2cc(CNCc3ccc(OC)cc3OC)ccc21,inactive
12,COC(=O)CNC(=O)CSc1nnc2cc(C)c3ccccc3n12,inactive
13,COC(c1ccccc1)c1nnc(CCC(=O)NCCC(C)C)o1 (stereo not given),inactive
14,O=C(Nc1cccc(Br)c1)c1ccc2nc(N3C(=O)CCC3=O)sc2c1,inactive
15,CCOC(=O)c1cc2c(ccn2C)n1CC(=O)N1CCN(c2cccc(C(F)(F)F)c2)CC1,inactive
16,COc1ccc(C(=O)NC2CCN(C(=S)NCCc3ccccc3)CC2)cc1,inactive
17,O=C1c2ccccc2C(=O)N1CCC(O)C[N+](=O)[O-] (stereo not given),inactive
18,COc1ccc(-c2nnc(SC(C)C(=O)Nc3ccc4c(c3)OCCO4)o2)cc1 (stereo not given),inactive
19,CSc1nc(-c2ccc(C)cc2)nc(C(Cl)Cl)n1,inactive
20,Cc1ccc(Cl)cc1N=C(N)N=C(N)N,inactive
